Source: PubChem BioAssay (National Center for Advancing Translational Sciences (NCATS))
IL-1B inflam inh: inflammasome signaling inhibition, IL-1 beta readout | THP-1 LPS/ATP IL-1B secretion, AlphaLISA, 16 h; stronger effect = lower value | activity change, % at 57.5 µM | actives 4.7% (n = 360,000); in the data active = activity change below about -50%; inconclusive = mostly about -30% to -49%
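THP-1 cells pretreated 1 hr with compounds (up to 57.5 uM final), then stimulated with LPS (250 ng/mL final) plus ATP (1.25 mM final); secreted IL-1B measured by AlphaLISA after 16 hr, decreased signal indicating inhibition.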
HT1080-NT tox: kills 2HG-producing HT-1080-NT fibrosarcoma cells. HT-1080-NT fibrosarcoma viability, CellTiter-Glo ATP luminescence, 48 h. actives 1.6% (n = 360,000). Potency, µM (series often up to 46.1 µM), inactives show at the top dose activity, negative = less viability, most hits filed as cytotoxic. AID 686970;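 note: NT is the 2HG producing partner of a matched IDH1 knockdown line; potency is the fitted concentration of half-maximal effect; 0% = DMSO-treated cells and -100% = media-only wells without cells; nearly all actives have a fitted effect of over 55% in size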
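Luminescent CellTiter-Glo readout after 48 hours of compound exposure at 37 degrees C defined viability of HT-1080-NT cells. Activity was normalized to DMSO wells and cell-free media wells; concentration-response curves were fitted and assigned curve classes.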
HT1080 IDH1KD tx: kills HT-1080 cells with IDH1 knockdown; HT-1080 IDH1 knockdown viability, ATP luminescence, 48 h; AID 686971; actives 2% (n = 360,000); Potency, µM (doses to about 46.1 µM), for the others: at the highest dose activity, negative = toxicity, hits mostly cytotoxic;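 note: potency is the fitted concentration of half-maximal effect; 0% = DMSO wells and -100% = cell-free medium wells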
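Luminescent ATP read-out (CellTiter-Glo, 10 min at room temperature) after 48 h compound exposure at 37 °C gave viability of IDH1-knockdown HT-1080 cells. Activity was normalised to DMSO and cell-free wells, then fitted as concentration-response curves.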
TDP1 cell CPT: growth inhibition of DT40 Tdp1-/-;hTDP1 cells with camptothecin (screen for TDP1 inhibitors); chicken DT40 Tdp1-/-;hTDP1 cells + 20 nM CPT, ATP luminescence, 48 h; Potency, µM (top dose mostly 46.2 µM), without a hit: at the top dose activity change, negative = growth inhibition, most hits filed as inhibitors; AID 686979; actives 12% (n = 420,000); note: potency is the fitted concentration of half-maximal effect; nearly all actives have a fitted effect of over 55% in size
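Chicken DT40 Tdp1-/- cells stably complemented with human TDP1 were seeded at 400 cells/well in medium containing 20 nM camptothecin, exposed to pin-transferred compounds, and grown at 37 °C for at least 48 hr. Viability was read as ATP luminescence.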
DT40 TDP1 no CPT: qHTS for Inhibitors of human tyrosyl-DNA phosphodiesterase 1 (TDP1): qHTS in cells in absence of CPT; AID 686978, 2013; actives 15% (n = 420,000); Potency, µM (top dose mostly 46.2 µM), for the others: at the highest dose activity change, negative = growth inhibition, most hits filed as inhibitors; DT40 Tdp1-/- hTDP1 cells, no CPT, ATP luminescence, 48 h; note: potency is the fitted concentration of half-maximal effect; nearly all actives have a fitted effect of over 55% in size
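Stably hTDP1-transfected Tdp1-null chicken DT40 cells were treated with library compounds minus camptothecin and grown for at least 48 hr at 37 °C, after which cellular ATP was quantified by luminescence.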
Starred values were filed as active, the others as inactive; ? = inconclusive; nt = not tested or not shown; [ ] = dose if it differs, or a comment. Compounds with a hit are over-represented: about 19% of the library has one in this group of screens. Unless noted, calls come from the whole dose curve; as a rule, active = well fitted curve in the direction sought with a large enough effect; inconclusive = small, poorly fitted or top-dose-only effect, or another doubt; inactive = no such curve, though single readings can be large; an effect the other way counts as inactive or inconclusive. Unless noted, % is set by controls: 0 for no effect and ±100 for the full control effect.

SMILES	IL-1B inflam inh	HT1080-NT tox	HT1080 IDH1KD tx	TDP1 cell CPT	DT40 TDP1 no CPT
NC(=O)c1ccccc1NC(=O)/C=C/c1c(Cl)cccc1Cl	-22	-28%	?	?	18µM*
CC(C)(C)c1ccc(Cn2nnc3c(=O)[nH]c(C4CCN(C(=O)c5ccco5)CC4)nc32)cc1	-67*	?	?	-20%	?
CCOC(=O)c1c(C)oc2nc(C)nc(NCCc3ccc(S(N)(=O)=O)cc3)c12	nt	nt	nt	23µM*	15µM*
Cc1ccc(S(=O)(=O)N2[C@@H](c3ccc(C(C)(C)C)cc3)C(C(=O)O)=CC[C@H]2c2ccc(Cl)cc2)cc1	-11	?	?	23µM*	?
Cc1onc(-c2ccccc2)c1C(=O)Nc1ccc(S(=O)(=O)N2CCOCC2)cc1	-1	0%	-3%	?	23µM*
COc1cc2c(cc1NC(=O)CCC(=O)O)oc1ccccc12	14	8%	8%	9%	-19%
CCCn1c(N)c(N(CCOC)C(=O)c2ccccc2)c(=O)[nH]c1=O	4	10%	1%	-24%	-14%
CC(=O)Nc1ccc(OC(=O)c2ccccc2O)cc1	nt	nt	nt	0.58µM*	?
Cc1nn2c(-c3cccnc3)ccnc2c1-c1ccccc1	-11	0%	0%	?	23µM*
Cc1ccc(-n2ncc(C(=O)NCCN3CCc4ccccc4C3)c2C2CCN(C(=O)OC(C)(C)C)CC2)cc1	nt	nt	nt	21µM*	18µM*
Cc1c(C)c2c(cc(C)c3c(-c4ccc(Br)cc4)coc32)oc1=O	nt	nt	nt	3%	-1%
CC1Cc2ccccc2N1CC(=O)NC(=O)NC1CCCCC1 (configuration not stated)	35	6%	-3%	18µM*	-17%
CCN(CC)C(=O)C1CCCN(C(=O)c2cc(COc3ccc4ncccc4c3)on2)C1 (configuration not stated)	-7	-3%	-20%	16µM*	5.8µM*
C[C@H](CO)N1C[C@H](C)[C@@H](CN(C)S(=O)(=O)c2cccc(F)c2)Oc2ncc(Br)cc2C1=O	12	-3%	0%	-28%	?
CC/C(=N/NC(=O)c1ccccc1O)c1c(C)[nH]n(-c2ccccc2)c1=O	136	?	26µM*	2.1µM*	1.8µM*
CCOC(=O)c1ccc(NC(=O)c2cc3sccc3n2Cc2ccc(Cl)cc2)cc1	nt	nt	nt	21µM*	18µM*
CC1=Nc2ccccc2N=C(NC(=O)CSC(=S)N2CCN(C)CC2)C1c1ccccc1 (configuration not stated)	4	-10%	-8%	?	16µM*
Cc1cc(C)nc(/N=C(\N)Nc2ccc(OCc3ccccc3)cc2)n1	-93*	18µM*	?	12µM*	12µM*
CCN1CCN(Cc2cccc(Oc3ccc(Cl)cc3)c2)CC1	-27	?	?	?	16µM*
COc1cc(NC(=O)c2cccc(C)c2)ccc1NC(=O)c1cc2ccccc2o1	21	-5%	-14%	?	3.7µM*
CCN(CC)C(=O)[C@H]1C[C@H](CC(=O)NC/C=C(\C)CCC=C(C)C)C(=O)N2CCc3c([nH]c4cc(CCC(=O)N(C)C)ccc34)[C@]12C	?	-15%	-27%	16µM*	15µM*
CCOc1cc(NC(=S)Nc2cccc(OC)c2)c(OCC)cc1NC(=O)c1ccc(C)cc1	5	?	?	?	21µM*
CN(c1ccc(OCC(=O)N2CCN(c3ccc(F)cc3)CC2)cc1)S(=O)(=O)c1cccs1	-21	-15%	-25%	?	26µM*
CC(C)Cc1nc2cc(NS(=O)(=O)N(C)C)cc(C(=O)N3CCc4ccccc4C3)c2n1C	nt	nt	nt	7%[9.04 µM]	-16%
NC(=O)c1ccsc1NC(=O)COC(=O)COc1ccccc1[N+](=O)[O-]	15	12%[9.24 µM]	-1%	1%	4%
SMILES	IL-1B inflam inh	HT1080-NT tox	HT1080 IDH1KD tx	TDP1 cell CPT	DT40 TDP1 no CPT
O=C(CCCCn1c(=S)[nH]c2ccsc2c1=O)NCc1ccc2c(c1)OCO2	-3	-18%	?	?	18µM*
Cc1ccccc1OCCCCCn1ccnc1	?	1%	-5%	21µM*	16µM*
C=CCNC(=S)Nc1c(N)n(C)c(=O)n(C)c1=O	14	-6%	-5%	-2%	-14%
Cc1cc2ccccc2n2c(SCC(=O)N3CCc4ccccc4C3)nnc12	-5	15%	9%	?	?
FC(F)(F)c1cc(CCN2C(=S)NC[C@@H]2CC2CCCCC2)cc(C(F)(F)F)c1	?	0%	7%	?	?
CCOc1cc(NC(=O)c2ccccc2OC)c(OCC)cc1NC(=O)c1ccccc1	?	9%	15%	?	?
COc1ccccc1NC1=C(NC(C)=O)C(=O)c2ccccc2C1=O	14	?	?	18µM*	?
CCN(CC)CCCNC(=O)/C=C/C(=O)O	-1	-4%	3%	18µM*	21µM*
COc1ccc(C(C)=O)cc1CN1C(=O)NC(CC(C)C)C1=O (configuration not stated)	4	7%	17%	-3%	1%
CC(C)C[C@H](NC(=O)c1[nH]cnc1C(=O)Nc1ccccc1)C(=O)OC(C)(C)C	-11	?	?	26µM*	?
CC1CN(C(=O)CCC(=O)NCc2ccc(Cl)cc2)c2ccccc2O1 (configuration not stated)	-22	1%	-2%	-26%	-23%
COc1ccc(C(=O)CSc2nnc(CNc3ccc(C)cc3C)n2Cc2ccco2)cc1	?	-6%	-17%	18µM*	23µM*
COc1ccc(OC)c(S(=O)(=O)N(C)CC(=O)Nc2ccccc2OC)c1	5	20%	4%	-6%	?
Nc1nnnn1/N=C/c1cccc(Oc2ccccc2)c1	3	2%	4%	-4%	-4%
CCN1C(=O)C(CC(=O)NCCc2ccccc2)N(NC(=O)c2ccc(Br)cc2)C1=S (configuration not stated)	-12	-13%	0%	?	21µM*
c1ccc(CCNc2ncnc3ccccc23)cc1	0	?	2.1µM*	0.52µM*	0.65µM*
COc1ccc(NC(=O)/C(Cl)=C(/Cl)S(=O)Cc2ccc(Cl)cc2)cn1 (configuration not stated)	-102*	1.3µM*	0.92µM*	0.13µM*	0.26µM*
C=CCn1c(SCC(=O)NCCO)nc2sc(C)c(C)c2c1=O	26	5%	-2%	4%	-8%
Cc1cc2ccccc2cc(C)c1=O	7	1%	12%	-3%	2%
COc1ccc(C(=O)OCC(=O)NCCN2C(=O)CSC2=O)cc1[N+](=O)[O-]	-2	9%	6%	-4%	7%
O=C(CSc1nc2ccc(NC(=O)c3ccccc3C(=O)O)cc2s1)Nc1ccc(F)c([N+](=O)[O-])c1	-61*	?	-17%	7%	-6%
CC1(S(=O)(=O)O)CC(=O)c2ccccc2C1=O (configuration not stated)	?	18µM*	21µM*	7.3µM*	5.2µM*
O=C(COc1ccc(Br)cc1)NCCCNC(=O)c1ccncc1	-11	22%	21%	-11%	14%
Cc1ccc(C)c(OCCSc2nnc(C)c(=O)[nH]2)c1	21	-7%	-2%	-3%	?
CC1C[N+](=C2C=C(N3CCOCC3)CC(C)(C)C2)CC(C)O1 (configuration not stated)	-7	4%	-3%	29%	-3%
